Shown are actives, neighbours in structure and some others; about 4.7% of the full set was active somewhere.
FH mod – Identification of activators of human fumarate hydratase by quantitative high-throughput screening; Potency, µM (doses to about 79.9 µM), usual class: inhibitors; actives 0.22% (n = 54,000); FH coupled MDH/diaphorase resazurin fluorescence, 15 min; AID 1347055, 2019; note: the screen sought activators but most active calls are inhibition curves; nearly all actives have a fitted effect of over 45% in size
NTMT1 inh – NTMT1 methyltransferase inhibition; AID 1645870; Potency, µM (highest dose often 114 µM), usual class: inhibitors; actives 2.5% (n = 59,000); Q9BV86; NTMT1 MTase-Glo SAH luminescence, purified enzyme; note: nearly all actives have a fitted effect of over 65% in size
Target sequence (Q9BV86 whole entry, looked up): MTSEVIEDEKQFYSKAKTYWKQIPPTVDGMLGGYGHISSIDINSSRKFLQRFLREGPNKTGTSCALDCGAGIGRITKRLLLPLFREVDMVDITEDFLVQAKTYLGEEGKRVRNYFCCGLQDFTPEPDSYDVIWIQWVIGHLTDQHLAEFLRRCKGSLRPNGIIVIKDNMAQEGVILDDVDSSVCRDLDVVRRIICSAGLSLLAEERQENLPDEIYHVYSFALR
GPR32 ag – GPR32 (DRV1) agonism, beta-arrestin recruitment; O75388; CHO-K1 GPR32 beta-arrestin PathHunter luminescence, 90 min; zero percent set by DMSO-only wells; activation, % at 76.9 µM; actives 2.5% (n = 48,000);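 active = activation of at least 60% and not above a set upper limit, about 1 call in 100 departs from these limits; inconclusive = activation of 40% to 60%, or above that upper limit; inactive = activation under 40%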
Target sequence (O75388 whole entry, looked up): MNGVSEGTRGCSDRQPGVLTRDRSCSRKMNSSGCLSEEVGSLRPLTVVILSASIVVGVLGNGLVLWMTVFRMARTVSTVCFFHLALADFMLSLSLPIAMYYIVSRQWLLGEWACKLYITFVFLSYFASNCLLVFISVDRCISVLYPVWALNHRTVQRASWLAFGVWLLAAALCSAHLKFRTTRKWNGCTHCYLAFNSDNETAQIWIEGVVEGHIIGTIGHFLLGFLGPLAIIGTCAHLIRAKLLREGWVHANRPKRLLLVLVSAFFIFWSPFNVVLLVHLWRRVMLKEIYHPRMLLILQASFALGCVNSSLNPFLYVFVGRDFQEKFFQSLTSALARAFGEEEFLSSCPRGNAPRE
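Readings come from a cell-based beta-arrestin complementation format: CHO-K1 GPR32 stable cells (2,500/well) treated 90 min with compounds, then beta-Gal substrate added for 1 h before chemiluminescence imaging.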
HTT-AS act – HTT-AS promoter activation. Potency, µM (top dose mostly 57.5 µM), hits mostly activators. actives 0.24% (n = 48,000). HEK293 HTT-AS promoter firefly luciferase reporter, 24 h; response scale: percent change from vehicle, -100% = no light; note: nearly all actives have a fitted effect of over 55% in size
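HEK293 cells carrying firefly luciferase reporters were seeded at 2,500 per well in Opti-MEM and cultured for 24 h. They were then treated with compounds at up to 57.5 uM final for 24 h at 37 degrees C before Dual-Glo luminescence readout.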
HTT prom inh – inhibitors of huntingtin promoter activity | AID 1508623 | actives 0.93% (n = 48,000) | HEK293 HTT promoter firefly luciferase reporter, 24 h | Potency, µM (highest dose often 57.5 µM), actives largely listed as inhibitors; note: nearly all actives have a fitted effect of over 50% in size
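Firefly luciferase readout (Dual-Glo, 10 min RT) after 24 h, 37 °C compound exposure (final up to 57.5 uM) of HEK293 reporter cells cultured 24 h beforehand; PTC124 at 50 uM final as control inhibitor; activity scaled vehicle 0%, zero RLU -100%.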
Hits are given with their value; – = inactive; ? = inconclusive; · = no result shown; ! = repeats disagree; [ ] = dose if it differs, or a comment. Unless noted, calls come from the whole dose curve; as a rule, active = well fitted curve in the direction sought with a large enough effect; inconclusive = small, poorly fitted or top-dose-only effect, or another doubt; inactive = no such curve, though single readings can be large; an effect the other way counts as inactive or inconclusive.

SMILES	FH mod	NTMT1 inh	GPR32 ag	HTT-AS act	HTT prom inh
Cc1cc(Cl)ccc1OCC(=O)N(Cc1sccc1C)C1CCS(=O)(=O)C1 (centres undefined)	–	–	–	–	–
COc1ccc(-c2nc3ccccc3s2)cc1NC(=O)c1ccccc1F	–	?	–	–	–
NS(=O)(=O)c1ccc(NC(=O)c2ccc3c(c2)CCN3S(=O)(=O)c2ccccc2)cc1	–	–	–	–	–
Cc1cc(NCc2ccccc2Cl)n2cnnc2n1	–	–	–	–	17.8µM
Cc1ccccc1-c1noc(-c2cc3ccccc3oc2=O)n1	–	–	–	2.51µM	–
CC(=O)N1CCCc2cc(S(=O)(=O)N3CCCC(C(=O)N4CCN(c5ccccc5)CC4)C3)ccc21 (centres undefined)	–	–	–	–	11.2µM
CCc1ccc(NC(=O)Nc2cn(C)c(=O)c3ccccc23)cc1	31.6µM[activator]	?	–	–	?
Cc1ccc(Cl)cc1N1CCN(C(=O)c2c(C)oc3ncnc(N4CCCCC4)c23)CC1	–	–	–	–	–
O=C(NCCc1csc2nc(-c3ccc(F)cc3)nn12)c1cccc(C(F)(F)F)c1	–	–	–	–	?
NC(=O)c1cccc2[nH]c(-c3ccc(C4CCCN4)cc3F)nc12 (centres undefined)	–	–	·	·	·
CS(=O)(=O)N1CCc2cc(C(=O)NCCc3ccccc3)ccc21	–	–	–	3.2µM	–
Cc1ccc(C)c(NC(=O)Cn2cc(C(=O)c3ccco3)c3ccccc32)c1	–	–	–	–	–
C=CCn1c(=O)c2cnc(Nc3ccc(N4CCN(C)CC4)cc3)nc2n1-c1cccc(C(C)(C)O)n1	?	40µM!	·	–	?
C#C[C@]1(O)CC[C@H]2[C@@H]3CCC4=CC(=O)CC[C@@H]4[C@H]3CC[C@@]21C	–	?	69	–	–
c1ccc2[nH]c(-c3cscn3)nc2c1	–	?	–	19.3µM!	–
O=S(=O)(Nc1nc2n(n1)C(c1ccc(F)cc1)C=C(c1ccccc1)N2)c1ccc(Cl)cc1 (centres undefined)	–	?	?	–	–
C[C@H]1[C@@H](O)[C@H](O)C2[C@]3(C)C([C@@H](O)[C@H]4OC(=O)[C@@H]1[C@@]24C)[C@](C)(O)C=C[C@H]3O[C@@H]1O[C@H](CO)[C@@H](O)[C@H](O)[C@H]1O (some centres undefined)	–	–	·	·	·
Cc1ccc(C2C=C(c3ccc(Cl)cc3)Nc3nc(NC(=O)c4ccco4)nn32)cc1 (centres undefined)	–	–	107.6	–	?
CCOc1ccccc1N(CC)C(=O)c1cc2c(=O)[nH]c3ccc(C)cc3c2s1	–	–	–	–	2.5µM
Cc1cccc(CCNc2ncnc3onc(-c4ccc(Cl)cc4)c23)c1	–	–	–	–	?
CCc1ccccc1NC(=O)c1ccc2c(c1)N(Cc1cccc(Cl)c1)C(=O)c1ccccc1S2(=O)=O	–	–	–	–	–
COc1cc(NC(=O)Cn2nc(C(F)(F)F)c3c2CCCC3)cc(OC)c1OC	–	–	–	–	22µM
CC(C)c1nn2c(=O)cc(COC(=O)c3cccs3)nc2s1	–	–	–	4µM	–
OCC(Cc1ccccc1)Nc1nc(Oc2ccc3c(c2)CCC3)nc2c1ncn2Cc1ccc(-c2ccccc2)cc1 (centres undefined)	–	–	·	·	·
CC1(COc2ccc3c(c2)ncn3-c2ccc3cccc(N4CCC(N)CC4)c3n2)COC1	–	22.4µM!	·	–	?
SMILES	FH mod	NTMT1 inh	GPR32 ag	HTT-AS act	HTT prom inh
Cc1cc(NS(=O)(=O)c2ccc(NC(=O)COc3cc(C)c(Br)cc3C(C)C)cc2)no1	–	–	107	–	–
O=C(O)c1cccc(-c2noc(-c3ccccc3F)n2)c1	–	?	–	–	7.9µM!
CCOc1ccccc1NC(=O)c1c(NC(=O)c2ccncc2)sc2c1CCC(C(C)(C)C)C2 (centres undefined)	–	–	113	–	–
Cn1cc[nH]c1=S	–	?	65.4	–	–
Oc1ccccc1O	?	·	–	·	·
CCOC(=O)c1cccc(Nc2c3c(nc4ccccc24)CCC3)c1	–	–	77.8	–	?
O=C(Nc1cc(Cl)cc(Cl)c1)c1ccc(F)c(S(=O)(=O)N2CCc3ccccc32)c1	–	–	–	–	?
COc1ccccc1-c1nnc(SCC(=O)c2ccc(Cl)cc2)n1-c1ccccc1	?	–	80	–	?
Cc1oc(-c2ccccc2F)nc1CS(=O)(=O)CC(=O)N1CCN(c2cccc(C(F)(F)F)c2)CC1	–	–	–	–	?
COc1ccc(-n2c(=O)c3c4c(sc3n(Cc3cc(C)ccc3C)c2=O)CN(C(C)=O)CC4)c(OC)c1	–	?	–	–	?
Cc1ccc(Cc2nc3ccccc3nc2SCC(=O)N2CCCCC2C)cc1 (centres undefined)	–	–	–	–	28.2µM
COc1ccc(-c2csc(=Nc3ccccc3)n2CCO)cc1F	–	–	96.3	–	?
Cc1oc2c(c(C)cc3oc(=O)c(CC(=O)NCc4ccccc4)c(C)c32)c1C	–	–	–	–	–
CCc1ccc(CNC(=O)CN(c2ccc(C)cc2)S(=O)(=O)N(C)C)cc1	–	–	87.2	–	–
CCOc1cccc(-c2nc3ccccc3c(=O)o2)c1	–	–	80.2	–	–
Cc1nc2c(c(C)nn2-c2ccccc2)c(C)c1CCC(=O)Nc1ccc(F)cc1	–	–	–	–	–
COc1ccc(Cl)cc1NC(=O)Cn1c(=O)oc2cc(S(=O)(=O)N3CCCCCC3)ccc21	–	–	–	–	?
Cc1nc2cc(-c3cccc(F)c3)nn2c(C)c1CCC(=O)NC(C)c1ccccc1 (centres undefined)	–	?	–	–	?
c1ccc(-n2ccc(-c3nnc4n3CCCCC4)c2)cc1	·	–	·	·	·
COc1ccc(-c2cn3nc(N4CCC(C(=O)Nc5cccc(Cl)c5)CC4)sc3n2)cc1	–	–	77.6	?	–
CC(=O)NCCc1nc2ccccc2n1CCCCOc1ccc(Cl)cc1	–	–	76.5	–	–
CCc1ccc(Sc2cc(C(=O)NCCCN3CCC(C)CC3)c3ccccc3n2)cc1	–	–	89.4	–	–
O=C(NCCc1nc2ccccc2n1CCCOc1ccc(Cl)cc1)C1CCCCC1	?	–	–	–	?

Screening results deposited in PubChem BioAssay by National Center for Advancing Translational Sciences (NCATS).
